Measured values published in PubChem BioAssay.
For part of these data: Potency and affinity values are given separately. Active and inactive are the calls of the source. Unless noted, no rule for the calls is given here.

Key:
[1] = antimalarial activity against Dd2 strain (AID 2302;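 active = growth inhibition above 50% at the single 2 µM test dose, taken to imply half-maximal potency below 2 µM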;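 also: 0% = DMSO untreated growth and 100% = chloroquine plus artemisinin killed control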); settings: P. falciparum Dd2 in RBCs, LDH growth readout, 72 h; at 2 µM; hits give high values
[2] = HepG2 cytotoxicity, primary screen, cytotoxicity control for P. falciparum antimalarial project, cell-based, ATP luminescence (AID 2303;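 active = inhibition above 50%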;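 also: 0% = DMSO wells and 100% = digitonin-killed cells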); settings: HepG2 viability, 24-48 h, at 10 µM, hits give high values
[3] = target: L-lactate dehydrogenase (Plasmodium falciparum (isolate CDC / Honduras)) (UniProt Q27743); test: PfLDH activity inhibition – cell lysate, 3D7 strain, counter-screen for P. falciparum growth inhibition project (AID 2304);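 also: 0% = vehicle and 100% = reference inhibitor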; settings: P. falciparum 3D7 crude extract, LDH APAD/NBT absorbance; at 2 µM; hits give high values
[4] = inhibition of 3D7 malaria parasite growth – strain 3D7 (AID 2306);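 also: 0% = DMSO wells and 100% = chloroquine plus artemisinin control wells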; settings: P. falciparum 3D7 erythrocytic growth, LDH absorbance, 72 h; at 2 µM; hits give high values
[5] = target: Calcium-dependent protein kinase 1 (Plasmodium falciparum (isolate 3D7)) (UniProt P62344); test: PfCDPK1 kinase inhibitors, biochemical, TCAMS library (AID 1159585; cut-off not given, nearly all actives have IC50 up to about 0.98 µM;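 also: inhibitors leave more ATP so luminescence rises with inhibition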); settings: recombinant PfCDPK1, Kinase-Glo ATP depletion luminescence
[6] = target: Plasmodium falciparum protein kinase 6 (PK6, PF3D7_1337100) (UniProt Q8IDW1); test: PfPK6 kinase inhibitors, biochemical, TCAMS library (AID 1159586); settings: recombinant PfPK6, Kinase-Glo ATP depletion luminescence
[7] = target: Protein kinase 7 (PK7), Plasmodium falciparum 3D7 (PF3D7_0213400) (UniProt Q7YTF7); test: inhibition of Plasmodium PK7 catalytic activity – biochemical, TCAMS antimalarial set, Kinase-Glo luminescence (AID 1159587); settings: recombinant PfPK7, Kinase-Glo ATP depletion luminescence
[8] = target: Calcium-dependent protein kinase 4 (Plasmodium falciparum (isolate 3D7)) (UniProt Q8IBS5); test: PfCDPK4 kinase inhibitors, biochemical, TCAMS library (AID 1159588; cut-off not given, nearly all actives have IC50 up to about 0.91 µM); settings: recombinant PfCDPK4, Kinase-Glo ATP depletion luminescence
Calcium-dependent protein kinase 4 (Plasmodium falciparum (isolate 3D7)), sequence (Q8IBS5 whole entry, looked up): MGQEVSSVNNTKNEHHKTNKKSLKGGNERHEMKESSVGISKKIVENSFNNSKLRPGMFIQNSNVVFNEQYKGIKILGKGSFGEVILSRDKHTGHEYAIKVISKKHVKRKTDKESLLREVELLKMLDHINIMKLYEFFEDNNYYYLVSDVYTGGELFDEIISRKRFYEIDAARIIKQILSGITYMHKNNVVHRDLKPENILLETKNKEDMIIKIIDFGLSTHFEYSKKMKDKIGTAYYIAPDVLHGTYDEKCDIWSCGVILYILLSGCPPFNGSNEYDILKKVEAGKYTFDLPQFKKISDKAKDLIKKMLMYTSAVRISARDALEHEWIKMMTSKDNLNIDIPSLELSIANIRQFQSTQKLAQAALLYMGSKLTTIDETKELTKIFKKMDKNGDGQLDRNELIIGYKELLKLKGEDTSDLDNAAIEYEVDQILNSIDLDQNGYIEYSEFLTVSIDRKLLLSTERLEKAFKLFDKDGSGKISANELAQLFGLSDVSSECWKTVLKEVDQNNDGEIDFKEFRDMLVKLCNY

L-lactate dehydrogenase (Plasmodium falciparum (isolate CDC / Honduras)), sequence (Q27743 whole entry, looked up): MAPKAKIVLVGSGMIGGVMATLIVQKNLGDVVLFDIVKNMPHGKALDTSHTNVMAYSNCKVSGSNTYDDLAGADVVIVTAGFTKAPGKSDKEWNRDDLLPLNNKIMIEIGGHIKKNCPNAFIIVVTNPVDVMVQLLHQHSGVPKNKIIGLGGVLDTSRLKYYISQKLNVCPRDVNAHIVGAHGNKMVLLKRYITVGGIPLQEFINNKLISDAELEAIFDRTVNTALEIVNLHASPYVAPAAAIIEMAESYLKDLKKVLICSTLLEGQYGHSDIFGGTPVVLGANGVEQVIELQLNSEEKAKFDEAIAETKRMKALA
Calcium-dependent protein kinase 1 (Plasmodium falciparum (isolate 3D7)), sequence (P62344 whole entry, looked up): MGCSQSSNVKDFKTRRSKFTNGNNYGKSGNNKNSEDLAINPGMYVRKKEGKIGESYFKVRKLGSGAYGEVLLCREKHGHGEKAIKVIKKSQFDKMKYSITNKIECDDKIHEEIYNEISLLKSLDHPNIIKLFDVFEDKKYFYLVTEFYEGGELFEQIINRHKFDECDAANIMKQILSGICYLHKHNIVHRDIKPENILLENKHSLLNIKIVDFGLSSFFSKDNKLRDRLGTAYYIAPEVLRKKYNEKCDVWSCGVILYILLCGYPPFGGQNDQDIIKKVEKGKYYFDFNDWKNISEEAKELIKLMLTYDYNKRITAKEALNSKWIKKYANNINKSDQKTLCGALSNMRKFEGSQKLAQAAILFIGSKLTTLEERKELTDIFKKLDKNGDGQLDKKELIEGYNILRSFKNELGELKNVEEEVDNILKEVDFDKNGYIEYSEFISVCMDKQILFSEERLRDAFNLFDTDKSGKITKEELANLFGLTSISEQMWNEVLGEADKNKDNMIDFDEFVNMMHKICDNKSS
Protein kinase 7 (PK7), Plasmodium falciparum 3D7 (PF3D7_0213400), sequence (Q7YTF7 1-343): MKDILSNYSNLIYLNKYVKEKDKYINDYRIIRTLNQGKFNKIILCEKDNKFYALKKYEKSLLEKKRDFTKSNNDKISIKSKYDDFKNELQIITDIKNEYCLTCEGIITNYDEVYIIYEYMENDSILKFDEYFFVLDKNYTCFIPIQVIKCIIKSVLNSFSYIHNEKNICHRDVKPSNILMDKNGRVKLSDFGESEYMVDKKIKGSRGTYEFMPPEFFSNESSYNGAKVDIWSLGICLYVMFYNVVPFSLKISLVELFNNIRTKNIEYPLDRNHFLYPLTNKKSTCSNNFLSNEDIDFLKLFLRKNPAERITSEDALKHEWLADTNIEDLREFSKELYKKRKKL
Plasmodium falciparum protein kinase 6 (PK6, PF3D7_1337100), sequence (Q8IDW1 1-305): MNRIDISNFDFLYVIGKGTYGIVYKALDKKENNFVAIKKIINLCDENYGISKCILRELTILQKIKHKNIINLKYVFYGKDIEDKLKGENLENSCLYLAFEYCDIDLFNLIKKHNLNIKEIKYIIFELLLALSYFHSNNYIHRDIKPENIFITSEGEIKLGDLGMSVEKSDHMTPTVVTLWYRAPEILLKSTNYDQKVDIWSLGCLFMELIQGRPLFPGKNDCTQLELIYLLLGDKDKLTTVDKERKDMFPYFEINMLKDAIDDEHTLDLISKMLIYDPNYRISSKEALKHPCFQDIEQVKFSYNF

CCc1ccc(S(=O)(=O)Nc2ccc(CCN(C)C3CCN(C)CC3)cc2)cc1
active: growth inhibition [4] 86%
inactive: growth inhibition [1] 9% | inhibition [2] 25% | inhibition [3] -4% | outcome [5] | outcome [6] | outcome [7] | outcome [8]

O=C(/C=C/c1ccc(Cl)c(Cl)c1)NCCCCCN1CCCC(CNS(=O)(=O)c2ccc(F)cc2)C1 (stereo not drawn)
active: inhibition [2] 56% | growth inhibition [4] 91%
inactive: growth inhibition [1] 7% | inhibition [3] 1% | outcome [5] | outcome [6] | outcome [7] | outcome [8]

CN(C)C(=O)CCCn1c(CNCCCNc2cc(=O)c3ccccc3[nH]2)cc2c(Cl)cc(Cl)cc21
inactive: growth inhibition [1] -4% | inhibition [2] 1% | inhibition [3] -1% | outcome [5] | outcome [6] | outcome [7] | outcome [8]
active: growth inhibition [4] 89%

CN1C(=O)C(=O)N(CCCCCON=C(N)N)C1=S
inactive: growth inhibition [1] 1% | inhibition [2] 21% | inhibition [3] -1% | outcome [5] | outcome [6] | outcome [7] | outcome [8]
active: growth inhibition [4] 101%

CC(C)COc1ccc(Cl)cc1Cc1nc(-c2nc3ccc(CN4CCN(C)CC4)cc3[nH]2)co1
active: growth inhibition [1] 57% | growth inhibition [4] 101%
inactive: inhibition [2] 5% | inhibition [3] 7% | outcome [5] | outcome [6] | outcome [7] | outcome [8]

Cc1ccccc1OCC(O)CNC1CCC(NCC(O)COc2ccccc2C)CC1 (stereo not drawn)
active: inhibition [2] 96% | growth inhibition [4] 98%
inactive: growth inhibition [1] 24% | inhibition [3] 0% | outcome [5] | outcome [6] | outcome [7] | outcome [8]

Cc1c(C)n(C2CCCCC2)c2ncnc(OC3CCN(CC(=O)NC4CC4)CC3)c12
inactive: inhibition [2] 21% | inhibition [3] -2% | outcome [5] | outcome [6] | outcome [7] | outcome [8]
active: growth inhibition [1] 72% | growth inhibition [4] 94%

CCCCCN(C(=O)Nc1cc(C(F)(F)F)cc(C(F)(F)F)c1)C(C)c1nc2ccccc2c(=O)n1CC (stereo not drawn)
inactive: inhibition [2] -3% | inhibition [3] 3% | outcome [5] | outcome [6] | outcome [7] | outcome [8]
active: growth inhibition [1] 101% | growth inhibition [4] 100%

CCc1cn(C)c2c(N3CCCC3=O)cc(C(=O)N[C@@H](Cc3ccccc3)[C@H](O)CNC(C)(C)c3cccc(C(F)(F)F)c3)cc12
active: growth inhibition [1] 97% | growth inhibition [4] 97%
inactive: inhibition [2] 22% | inhibition [3] 0% | outcome [5] | outcome [6] | outcome [7] | outcome [8]

CO/C(=C\C=C\c1cc2cc(Cl)ccc2[nH]1)C(=O)NCCCN1CCN(c2cc(Cl)ccc2OC)CC1
active: growth inhibition [4] 97%
inactive: growth inhibition [1] 21% | inhibition [2] 41% | inhibition [3] -2% | outcome [5] | outcome [6] | outcome [7] | outcome [8]

Cc1cc(-c2cccc(CNC3CCCC3)c2)ccc1S(=O)(=O)NCCN1CCCC1
inactive: growth inhibition [1] 7% | inhibition [2] 38% | inhibition [3] 2% | outcome [5] | outcome [6] | outcome [7] | outcome [8]
active: growth inhibition [4] 81%

COC(=O)CCCCOc1cc(Cc2cnc(N)nc2N)cc(OC)c1OC
inactive: growth inhibition [1] -1% | inhibition [2] -10% | inhibition [3] -3% | outcome [5] | outcome [6] | outcome [7] | outcome [8]
active: growth inhibition [4] 97%

CCCCCCCN1CC[C@@H](CCCc2ccnc3ccc(OC)cc23)[C@@H](CCN)C1
inactive: growth inhibition [1] 11% | inhibition [3] -5% | outcome [5] | outcome [6] | outcome [7] | outcome [8]
active: inhibition [2] 50% | growth inhibition [4] 102%

O=C(Nc1ccc(-c2nc3ccccc3[nH]2)cc1)c1ccc(Cl)s1
active: growth inhibition [4] 99%
inactive: growth inhibition [1] 34% | inhibition [2] 16% | inhibition [3] 4% | outcome [5] | outcome [6] | outcome [7] | outcome [8]

COc1cc(F)c2ncc(Cl)c(CCN3CCC(NCc4cc5c(cn4)OCCO5)CC3)c2c1
inactive: inhibition [2] 2% | inhibition [3] -1% | outcome [5] | outcome [6] | outcome [7] | outcome [8]
active: growth inhibition [1] 57% | growth inhibition [4] 89%

C=C1C[C@@H](n2cnc3c(NC(=O)c4ccccc4)ncnc32)[C@@H](F)[C@@H]1OC(c1ccccc1)(c1ccccc1)c1ccccc1
active: growth inhibition [1] 97% | growth inhibition [4] 98%
inactive: inhibition [2] 16% | inhibition [3] -5% | outcome [5] | outcome [6] | outcome [7] | outcome [8]

Cc1noc(C)c1-c1ccc2c(Nc3ccccc3C(C)(C)C)c(C(=O)NCc3ccccc3)cnc2c1
active: growth inhibition [1] 89% | growth inhibition [4] 99%
inactive: inhibition [2] 20% | inhibition [3] -1% | outcome [5] | outcome [6] | outcome [7] | outcome [8]

COc1cc2c(OC)cccc2cc1CNCCCCCCNCc1cc2cccc(OC)c2cc1OC
active: inhibition [2] 59% | growth inhibition [4] 95%
inactive: growth inhibition [1] 7% | inhibition [3] 1% | outcome [5] | outcome [6] | outcome [7] | outcome [8]

O=C(NCCCCN1CCN(c2cccc3c2OCCO3)CC1)c1ccc(NC(=O)c2cc(Cl)cc(Cl)c2)cc1
inactive: inhibition [2] 21% | inhibition [3] -3% | outcome [5] | outcome [6] | outcome [7] | outcome [8]
active: growth inhibition [1] 89% | growth inhibition [4] 101%

c1ccc(CCNCc2ccc(-c3ccc(CNc4ccc5ncccc5c4)cc3)cc2)cc1
inactive: growth inhibition [1] 27% | inhibition [2] 36% | inhibition [3] -1% | outcome [5] | outcome [6] | outcome [7] | outcome [8]
active: growth inhibition [4] 96%

Cc1nn(-c2ccc(Cl)cc2)c2[nH]c(CN3CCN(c4cccc(Cl)c4)CC3)cc(=O)c12
inactive: inhibition [2] 0% | inhibition [3] -3% | outcome [5] | outcome [6] | outcome [7] | outcome [8]
active: growth inhibition [1] 98% | growth inhibition [4] 98%

N#Cc1ccc(N2CCN(Cc3ccc(-c4ccc(-c5nc6ccc(C(F)(F)F)cc6[nH]5)s4)cc3)CC2)nc1
inactive: inhibition [2] 13% | inhibition [3] 4% | outcome [5] | outcome [6] | outcome [7] | outcome [8]
active: growth inhibition [1] 73% | growth inhibition [4] 100%

COc1cc2c(cc1S(=O)(=O)c1ccc(NC(=O)c3cccc(C(F)(F)F)c3)cc1)CCN(C)CC2
active: growth inhibition [4] 92%
inactive: growth inhibition [1] 25% | inhibition [2] 18% | inhibition [3] 3% | outcome [5] | outcome [6] | outcome [7] | outcome [8]

Cc1cccc(OC2CCN(c3ncc(C(=O)NCCCN4CCCC4=O)cc3Cl)CC2)c1
inactive: inhibition [2] 7% | inhibition [3] -2% | outcome [5] | outcome [6] | outcome [7] | outcome [8]
active: growth inhibition [1] 95% | growth inhibition [4] 96%

Cc1cc(N2CCCC2)nc(Nc2ccc(NC(=O)c3ccccc3)cc2)n1
active: growth inhibition [1] 65% | growth inhibition [4] 100%
inactive: inhibition [2] 26% | inhibition [3] -3% | outcome [5] | outcome [6] | outcome [7] | outcome [8]

CCCc1cc(C(=O)N[C@@H](Cc2ccccc2)[C@H](O)CNC2CCOCC2)c(F)c(N2CCCCS2(=O)=O)c1
inactive: inhibition [2] -6% | inhibition [3] -3% | outcome [5] | outcome [6] | outcome [7] | outcome [8]
active: growth inhibition [1] 97% | growth inhibition [4] 97%

COc1ccc2nc3cc(Cl)ccc3c(NCc3ccccc3)c2c1
active: growth inhibition [1] 50% | growth inhibition [4] 101%
inactive: inhibition [2] 8% | inhibition [3] 5% | outcome [5] | outcome [6] | outcome [7] | outcome [8]

CCNc1cc(C(=O)N[C@@H](Cc2ccccc2)[C@H](O)CNC(C)(C)CC(C)(C)C)c(F)c(N2CCCCS2(=O)=O)c1
active: growth inhibition [1] 63% | growth inhibition [4] 94%
inactive: inhibition [2] 8% | inhibition [3] -1% | outcome [5] | outcome [6] | outcome [7] | outcome [8]

Cc1[nH]c(C)c(-c2ccc(OCc3ccccc3C(F)(F)F)nc2)c(=O)c1Br
active: growth inhibition [1] 97% | growth inhibition [4] 98%
inactive: inhibition [2] 35% | inhibition [3] -6% | outcome [5] | outcome [6] | outcome [7] | outcome [8]

Cn1cnc(CCNC(=O)c2cccc(-c3cccc(-c4nc5ccc(C(F)(F)F)cc5[nH]4)c3)c2)c1
active: growth inhibition [4] 100%
inactive: growth inhibition [1] 45% | inhibition [2] 37% | inhibition [3] 4% | outcome [5] | outcome [6] | outcome [7] | outcome [8]

COc1cc(F)c2ncc(Cl)c(CCN3CCC(NCc4ccc5c(n4)NC(=O)CS5)CC3)c2c1
active: growth inhibition [4] 99%
inactive: growth inhibition [1] 41% | inhibition [2] 18% | inhibition [3] 3% | outcome [5] | outcome [6] | outcome [7] | outcome [8]

COc1ccc2ccccc2c1C=NNc1ccnc2cc(Cl)ccc12
inactive: inhibition [2] 20% | inhibition [3] -5% | outcome [5] | outcome [6] | outcome [7] | outcome [8]
active: growth inhibition [1] 94% | growth inhibition [4] 100%

CCCCCCCCN1CCCN(C(=O)c2cccc(NC(=O)Nc3ccc4ccccc4c3)c2)CC1
active: growth inhibition [4] 97%
inactive: growth inhibition [1] 39% | inhibition [2] 39% | inhibition [3] 1% | outcome [5] | outcome [6] | outcome [7] | outcome [8]

COc1ccc(-c2cccc(NC(=O)c3cccc(C#N)c3)c2)cc1CN1CCNCC1
inactive: growth inhibition [1] 15% | inhibition [2] 27% | inhibition [3] 0% | outcome [5] | outcome [6] | outcome [7] | outcome [8]
active: growth inhibition [4] 101%

O=C(Cc1ccccn1)Nc1cccc(-c2cccc(-c3nc4ccc(C(F)(F)F)cc4[nH]3)c2)c1
active: growth inhibition [4] 95%
inactive: growth inhibition [1] 22% | inhibition [2] 26% | inhibition [3] -2% | outcome [5] | outcome [6] | outcome [7] | outcome [8]

CN(C)CCOc1cc(NC(=O)/C=C/c2cccc3ccccc23)ccc1I
inactive: growth inhibition [1] 7% | inhibition [3] 0% | outcome [5] | outcome [6] | outcome [7] | outcome [8]
active: inhibition [2] 55% | growth inhibition [4] 98%
